From PubChem
D3 ag = activates the human D3 dopamine receptor | max activation, % | AID 652048 | D3R DiscoveRx beta-arrestin cells, luminescence, 90 min | hit rate 0.58% among 410,000; in the data active = max activation above about 30%; note: 0% is about no effect
Target sequence (P35462 whole entry, looked up): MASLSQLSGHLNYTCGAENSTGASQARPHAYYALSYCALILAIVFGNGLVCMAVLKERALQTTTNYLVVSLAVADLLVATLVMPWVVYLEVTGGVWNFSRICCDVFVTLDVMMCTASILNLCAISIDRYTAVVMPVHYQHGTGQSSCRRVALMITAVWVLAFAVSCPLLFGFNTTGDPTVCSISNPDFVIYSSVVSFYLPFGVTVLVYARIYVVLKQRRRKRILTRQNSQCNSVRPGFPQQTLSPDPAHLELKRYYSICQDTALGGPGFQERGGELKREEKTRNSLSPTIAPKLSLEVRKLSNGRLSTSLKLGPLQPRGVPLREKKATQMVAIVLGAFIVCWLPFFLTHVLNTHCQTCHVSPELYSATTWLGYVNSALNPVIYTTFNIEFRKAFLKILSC
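Cells at 1500/well, incubated overnight, then treated with pinned compounds (dopamine as control) for 90 min at 37 degrees C. DiscoveRx reagent added for 30 - 60 minutes at room temperature; luminescence read.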
B2AR arrestin = beta2AR (human) beta-arrestin recruitment activity | P07550 | beta-arrestin recruitment to beta2AR, cell-based reporter | Potency, µM (titrated, usually from 46.1 µM), inactives show at the highest dose activation, actives largely listed as activators | hit rate 0.02% among 330,000; active = well fitted activation curve with a large enough effect; inconclusive = small, poorly fitted or top-dose-only effect;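 note: potency is the fitted concentration of half-maximal effect; 0% = DMSO controls and full agonism = EC100 isoproterenol or metaproterenol; nearly all actives have a fitted effect of over 65% in size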
Giardia killer = kills Giardia lamblia; hit rate 0.15% among 340,000; AID 540267; activity change, % at 7.66 µM, hits read low; Giardia lamblia trophozoite viability; in the data active = activity change below about -80%; inconclusive = between about -30% and that limit;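 note: parasites exposed to compound for two days anaerobically before the ATP read; % is set by controls: 0 for no effect and ±100 for the full control effect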
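Luminescence from cellular ATP indicates surviving trophozoites (100 cells/well) following 48 hrs anaerobic compound treatment at 37 deg C; signal develops 15-30 min at room temperature.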
DRD3 antagonist = antagonists of human D3 dopamine receptor. D3R cells, DiscoveRx beta-arrestin luminescence, antagonist mode; stronger effect = lower value. hit rate 2.5% among 360,000. P35462. max response, negative = inhibition, %; in the data active = max response below about -50%; inconclusive = no clear call, values can overlap the other calls; note: % is set by controls: 0 for no effect and ±100 for the full control effect
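Cells plated overnight at 1500 cells/well, then exposed to library compounds with dopamine controls for 90 minutes at 37 degrees C. DiscoveRx reagent added for 30–60 minutes at room temperature; luminescence read, quantitative HTS format.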
* marks the source's active call; other numbers are inactive results; u = inconclusive; x = no result given; ! = not confirmed by another sample. An excerpt weighted towards active compounds, which were near 2.8% of everything screened.

SMILES	D3 ag	B2AR arrestin	Giardia killer	DRD3 antagonist
Cc1ccsc1C(=O)N/N=C/C=C/c1ccccc1[N+](=O)[O-]	-6	0%	8	-85*
O=C(c1cc(-c2ccccn2)nc2c(Cl)cccc12)N1CCN(S(=O)(=O)c2ccccc2)CC1	2	-3%	1	11
CCCN1CCN(CCCNC(=O)c2cnn(-c3ccc(F)cc3)c2-n2cccc2)CC1	-16	x	x	x
Cc1ccc(Nc2nc(N)nc(CSc3nc4ccccc4s3)n2)cc1	45*!	0%	-3	44
CCOc1ccc2nc(Cl)c(C3CC(c4ccc(C)cc4)=NN3C(=O)CCC(=O)O)cc2c1 (stereo unspecified)	3	x	x	x
c1ccc(-c2nn3c(Cn4nnc5ccccc54)nnc3s2)nc1	-5	0%	-7	-9
NC(=S)N/N=C/c1ccccc1OC(=O)/C=C/c1ccccc1	-1	u	2	-7
Cc1ccc(C(=O)c2ccccc2C(=O)OCC(=O)NCCc2ccc(Cl)cc2Cl)cc1	4	0%	-4	1
NCCCC[C@H](NC(=O)[C@@H]1CCCN1C(=O)[C@@H]1CSSC[C@H](NC(=O)CNC(=O)CNC(=O)CN)C(=O)N[C@@H](Cc2ccc(O)cc2)C(=O)N[C@@H](Cc2ccccc2)C(=O)N[C@@H](CCC(N)=O)C(=O)N[C@@H](CC(N)=O)C(=O)N1)C(=O)NCC(N)=O	-16	x	x	x
COc1ccc2c(c1)CCc1c(C(=O)NCCc3ccc(OC)c(OC)c3)noc1-2	20	0%	1	-13
COCCN1C(=S)N[C@@H](c2ccccc2)C(C(=O)OC)=C1C	x	0%	x	x
Cc1cccc(NC(=O)c2ccc([N+](=O)[O-])s2)n1	1	-1%	-89*	5
Cc1ccc(NC(=O)c2cc3ccccn3n2)cc1F	-17	x	x	x
COc1cccc(CNC(=O)CCCn2c(=O)c3cccn3c3ccc(F)cc32)c1OC	5	x	x	x
COc1ccc(N2CCN(C(=O)Cn3nnc(-c4cccs4)n3)CC2)cc1	14	0%	-3	-103*
CCOC(=O)CSCc1c(C#N)c2ccccc2n1C	0	0%	-6	-52*
CCOc1ccc(NC(=O)C2CCN(c3nnc(-n4c(C)ccc4C)s3)CC2)cc1	-5	x	x	x
Cc1ccc(CN=c2c([N+](=O)[O-])nn(-c3cccc(C)c3)n2O)cc1	-13	0%	-83*	6
CC(=O)NC1CC2CCCC(C1)N2S(=O)(=O)c1ccccc1 (stereo unspecified)	8	0%	10	14
Cc1ccc(S(=O)(=O)N[C@H](C(=O)OCC(=O)NC(=O)c2cccn2C)C(C)C)cc1	35*	x	11	2
FC(F)(F)c1cnc(NNC(=S)Nc2cccnc2)c(Cl)c1	-11	1%	21	-67*
Cc1ccccc1CC1CCN(CCCNC(=O)Nc2ccccc2)CC1	-5	-1%	8	-83*
Cc1c(NC(=O)C(C)(C)Oc2ccc(Cl)cc2)cccc1-c1nc2ncccc2o1	-7	x	x	x
O=C(CNC(=O)c1cccs1)N/N=C/c1c(F)cccc1Cl	-19	0%	3	-51*
C=C1CC(Cn2cc(Br)c(=O)[nH]c2=O)(c2ccc(-c3ccccc3)cc2)OC1=O (stereo unspecified)	-4	x	-2	-89*
SMILES	D3 ag	B2AR arrestin	Giardia killer	DRD3 antagonist
CCCC(=O)Nc1ccc(S(=O)(=O)Nc2cc(C)nc(C)n2)cc1	1	0%	7	-11
Cc1cc(C)c2nc(N3CCCC(C(=O)NCc4cccc(Cl)c4)C3)sc2c1 (stereo unspecified)	9	x	x	x
CC(C)(NC(=O)NC(CO)c1ccccc1)c1cccc(C(C)(C)NC(=O)NC(CO)c2ccccc2)c1 (stereo unspecified)	14	6.5µM*	-8	-1
CCCCC(=O)Nc1nnc(S(=O)(=O)N(CC)c2cc(C)cc(C)c2)s1	0	x	x	x
CCOC(=O)c1c(CN2CCN(C)CC2)oc2ccc(O)cc12	-3	-1%	12	-54*
CC(C)Cc1nn2cc(-c3cccc(Br)c3)nc2s1	66*	x	x	x
CCCCNC(=O)C1(C)CCN1C(=O)c1ccc(C(F)(F)F)nc1C (stereo unspecified)	-4	x	x	-6
O=C(CS(=O)Cc1ccco1)NC/C=C\COc1cc(CN2CCCCC2)ccn1 (stereo unspecified)	-13	x	x	x
O=C1C=C(c2ccc(F)cc2OCc2ccccc2)C[C@@H](c2ccc(F)cc2)C1	42*	0%	-6	-15
C=CCC[C@@H](Cc1ccc(F)cc1)C(=O)OC[C@@H](Cc1c[nH]c2ccccc12)NC(=O)[C@@H](CC=C)CC(=O)N(CCO)Cc1ccccc1	41*	0%	18	129
CCO[C@H]1OC(C(=O)O)=C[C@@H](c2cn(C(C)=O)c3ccccc23)[C@@H]1CCCO	7	x	u	-5
OC(COC(c1ccccc1)c1ccccc1)CN1CCc2ccccc2C1 (stereo unspecified)	-12	1%	3	-54*
CC(CCC(C)C(C)(C)C)[C@@H]1CC[C@H]2C3C[C@H](OS(O)(=S)=S)[C@H]4C[C@H](OS(O)(=S)=S)[C@@H](OS(O)(=S)=S)C[C@]4(C)[C@H]3CC[C@]12C (stereo partly specified) (tested in a mixture with another compound)	-10	-1%	-8	-83*
COc1ccc(C(CNC(=O)c2ccc(C)o2)N2CCOCC2)cc1 (stereo unspecified)	-6	0%	-9	0
O=C(CN1CCSC1=NCc1ccccc1)c1ccc(Cl)cc1	-15	-1%	-4	-67*
